In the supplement of paper PMC12350171:
Structures can show the parent of a compound that is named as a salt.

Legend:
Details in all cases: 20 µM
[1] = tested on: Salmonella enterica typhimurium; test: growth AUC normalised to DMSO control (fraction of control); higher = less growth inhibition, active = hit call of the paper
In short: (§1)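 Pathogens were passaged twice under anaerobic conditions, then inoculated into pre-reduced mGAM plates at a starting OD578 of 0.01, with compound at 20 μM and 1% DMSO, and sealed with breathable membranes. For Haemophilus parainfluenzae, the medium was supplemented with hemin and NAD. OD578 was read every hour for 24 h in three biological replicates. Growth-curve AUC was calculated by the trapezoidal rule up to the exponential-to-stationary transition and normalised to DMSO controls on the same plate.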

Shigella flexneri = test: as above
In short: as §1

Vibrio cholerae = test: as above
In short: as §1

[2] = tested on: Yersinia pseudotuberculosis; test: as above
In short: as §1

P. vulgatus RND KO = test: growth AUC normalised to DMSO control (median) (fraction of control); higher = less growth inhibition, active = hit call of the paper
In short: (§2)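 Anaerobic growth was tracked hourly at OD578 for 24 h in 96-well plates of mGAM seeded at OD578 0.01 with each approved-drug library compound at 20 μM and 1% DMSO. Strains had first been passaged twice overnight without oxygen. Three biological replicates were run. The reported median is the area under the curve, calculated by the trapezoidal rule on curves truncated at entry into stationary phase and normalised to vehicle wells on the same plate.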

P. vulgatus WT = test: as above
In short: as §2

[3] = tested on: S. enterica typhimurium WT; test: as above
In short: as §2

[4] = tested on: S. enterica typhimurium tolC KO; test: as above
In short: as §2

Measured: growth AUC normalised to DMSO control
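Wherever growth AUC normalised to DMSO control (median) is given: active when median AUC fell below 0.1.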

CO[C@@]1(NC(=O)C2SC(=C(C(N)=O)C(=O)O)S2)C(=O)N2C(C(=O)O)=C(CSc3nnnn3C)CS[C@@H]21 (stereo partly specified) [Cefotetan]
active: [1] 0.00234 | Shigella flexneri 0.0192 | Vibrio cholerae 0.186 | [2] 0.0842 | P. vulgatus RND KO 0.0118 | P. vulgatus WT 0.0068 | [3] 0.00563 | [4] 0.00413

CC1=C(/C=C/C(C)=C/C=C/C(C)=C/C(=O)O)C(C)(C)CCC1 [Retinoic acid]
inactive: [1] 1 | Shigella flexneri 0.994 | Vibrio cholerae 1 | [2] 0.998 | P. vulgatus RND KO 0.996 | P. vulgatus WT 0.992 | [3] 1 | [4] 0.993

CC[C@@H]1C(=O)OC[C@@H]1Cc1cncn1C [Pilocarpine nitrate]
inactive: [1] 0.995 | Shigella flexneri 1 | Vibrio cholerae 0.998 | [2] 1.04 | P. vulgatus RND KO 0.982 | P. vulgatus WT 0.998 | [3] 1 | [4] 1

COc1ccccc1N1CCN(CCCNc2cc(=O)n(C)c(=O)n2C)CC1 [Urapidil hydrochloride]
inactive: [1] 1.01 | Shigella flexneri 0.992 | Vibrio cholerae 0.984 | [2] 1 | P. vulgatus RND KO 0.976 | P. vulgatus WT 0.976 | [3] 1 | [4] 0.992

CCCCC(O)c1ccccc1 (stereo unspecified) [Fenipentol]
inactive: [1] 0.997 | Shigella flexneri 0.986 | Vibrio cholerae 1.01 | [2] 0.995 | P. vulgatus RND KO 1 | P. vulgatus WT 0.988 | [3] 1 | [4] 1

Clc1ccc2c(c1)C(N1CCNCC1)=Nc1ccccc1O2 [Amoxapine]
inactive: [1] 0.988 | Shigella flexneri 1.01 | [2] 1.01 | P. vulgatus RND KO 0.795 | P. vulgatus WT 0.759 | [3] 1.01 | [4] 0.972
active: Vibrio cholerae 0.8

NC12CC3CC(CC(C3)C1)C2 [Adamantamine fumarate]
inactive: [1] 1.02 | Shigella flexneri 1.06 | Vibrio cholerae 1.03 | [2] 1 | P. vulgatus RND KO 1.04 | P. vulgatus WT 1.08 | [3] 0.996 | [4] 0.996

CC(=O)NS(=O)(=O)c1ccc(N)cc1 [Sulfacetamide sodic hydrate]
inactive: [1] 1 | Shigella flexneri 1.01 | Vibrio cholerae 0.988 | [2] 0.998 | P. vulgatus RND KO 1.01 | P. vulgatus WT 1.05 | [3] 1.01 | [4] 0.997

NCCCCCC(=O)O [Aminocaproic acid]
inactive: [1] 0.999 | Shigella flexneri 1.06 | Vibrio cholerae 1.07 | [2] 1.02 | P. vulgatus RND KO 1.07 | P. vulgatus WT 1.1 | [3] 1.02 | [4] 1

CCC1(C)CC(=O)NC1=O (stereo unspecified) [Ethosuximide]
inactive: [1] 1.02 | Shigella flexneri 1.02 | Vibrio cholerae 1.03 | [2] 0.999 | P. vulgatus RND KO 1.02 | P. vulgatus WT 1.05 | [3] 1 | [4] 0.963

Clc1ccc(COC(Cn2ccnc2)c2ccc(Cl)cc2Cl)c(Cl)c1 (stereo unspecified) [Miconazole]
inactive: [1] 0.997 | Shigella flexneri 1.01 | Vibrio cholerae 0.995 | [2] 1.03 | P. vulgatus RND KO 0.938 | P. vulgatus WT 0.927 | [3] 0.993 | [4] 0.98

OC(CCN1CCCC1)(c1ccccc1)C1CCCCC1 (stereo unspecified) [Procyclidine hydrochloride]
inactive: [1] 0.975 | Shigella flexneri 0.953 | Vibrio cholerae 0.937 | [2] 0.984 | P. vulgatus RND KO 0.96 | P. vulgatus WT 0.941 | [3] 1.01 | [4] 0.983

Nc1ccc(/N=N/c2ccccc2)c(N)n1 [Phenazopyridine hydrochloride]
inactive: [1] 0.969 | Shigella flexneri 0.922 | Vibrio cholerae 0.927 | [2] 0.958 | P. vulgatus RND KO 1.03 | P. vulgatus WT 1.03 | [3] 0.989 | [4] 0.988

CC1(C)S[C@@H]2[C@H](NC(=O)[C@H](NC(=O)N3CCNC3=O)c3ccccc3)C(=O)N2[C@H]1C(=O)O [Azlocillin sodium salt]
active: [1] 0.766 | Shigella flexneri 0.0935 | Vibrio cholerae 0.78 | [2] 0.281 | P. vulgatus RND KO 0.0105 | P. vulgatus WT 0.0107 | [4] 0.00584
inactive: [3] 0.887

O=C1NCCN1c1ncc([N+](=O)[O-])s1 [Niridazole]
inactive: [2] 0.93
active: [1] 0.0187 | Shigella flexneri 0.204 | Vibrio cholerae 0.036 | P. vulgatus RND KO 0.00953 | P. vulgatus WT 0.00802 | [3] 0.0321 | [4] 0.0104

CCCCC1C(=O)N(c2ccccc2)N(c2ccccc2)C1=O [Phenylbutazone]
inactive: [1] 1.01 | Shigella flexneri 0.991 | Vibrio cholerae 0.973 | [2] 1.01 | P. vulgatus RND KO 1.03 | P. vulgatus WT 1.07 | [3] 1 | [4] 0.964

Nc1c2c(nc3ccccc13)CCCC2 [Tacrine hydrochloride]
inactive: [1] 0.995 | Shigella flexneri 1.03 | Vibrio cholerae 1.02 | [2] 0.98 | P. vulgatus RND KO 0.999 | P. vulgatus WT 1.06 | [3] 0.986 | [4] 0.992

CC(C)/N=c1\cc2n(-c3ccc(Cl)cc3)c3ccccc3nc-2cc1Nc1ccc(Cl)cc1 [Clofazimine]
active: P. vulgatus RND KO 0.0291 | P. vulgatus WT 0.0974
inactive: [1] 0.99 | Shigella flexneri 0.996 | Vibrio cholerae 1 | [2] 1.03 | [3] 0.972 | [4] 1.02

CCCOc1cc(N)ccc1C(=O)OCCN(CC)CC [Propoxycaine hydrochloride]
inactive: [1] 1.02 | Shigella flexneri 1.04 | Vibrio cholerae 1.07 | [2] 1.02 | P. vulgatus RND KO 1.01 | P. vulgatus WT 1.05 | [3] 0.997 | [4] 0.996

CC[C@H]1OC(=O)[C@H](C)[C@@H](O[C@H]2C[C@@](C)(OC)[C@@H](O)[C@H](C)O2)[C@H](C)[C@@H](O[C@@H]2O[C@H](C)C[C@H](N(C)C)[C@H]2O)[C@](C)(OC)C[C@@H](C)C(=O)[C@H](C)[C@@H](O)[C@]1(C)O [Clarithromycin]
inactive: [3] 0.744
active: [1] 0.688 | Shigella flexneri 0.508 | Vibrio cholerae 0.0231 | [2] 0.799 | P. vulgatus RND KO 0.0127 | P. vulgatus WT 0.0156 | [4] 0.00712

CCOC(=O)c1ccc(OC(=O)CCCCCNC(=N)N)cc1 [Gabexate mesilate]
inactive: [1] 0.993 | Shigella flexneri 0.973 | Vibrio cholerae 0.987 | [2] 0.932 | P. vulgatus RND KO 0.985 | P. vulgatus WT 1 | [3] 1 | [4] 0.325

COc1cc(C(=O)OCCCN2CCCN(CCCOC(=O)c3cc(OC)c(OC)c(OC)c3)CC2)cc(OC)c1OC [Dilazep dihydrochloride]
inactive: [1] 1 | Shigella flexneri 1.03 | Vibrio cholerae 1.01 | [2] 0.989 | P. vulgatus RND KO 0.993 | P. vulgatus WT 0.989 | [3] 1 | [4] 0.978

O=C(NCCNCC(O)COc1ccc(O)cc1)N1CCOCC1 (stereo unspecified) [Xamoterol hemifumarate]
inactive: [1] 0.969 | Shigella flexneri 0.945 | Vibrio cholerae 0.98 | [2] 0.993 | P. vulgatus RND KO 0.991 | P. vulgatus WT 0.982 | [3] 1.01 | [4] 0.99

C[N+]1(CCCCC[N+]2(C)CCCC2)CCCC1 [Pentolinium bitartrate]
inactive: [1] 0.991 | Shigella flexneri 1 | Vibrio cholerae 0.874 | [2] 0.994 | P. vulgatus RND KO 1 | P. vulgatus WT 0.978 | [3] 0.989 | [4] 0.996

CN(C)CCC[C@@]1(c2ccc(F)cc2)OCc2cc(C#N)ccc21 [Escitalopram oxalate]
inactive: [1] 1 | Shigella flexneri 0.991 | Vibrio cholerae 0.976 | [2] 0.99 | P. vulgatus RND KO 1.01 | P. vulgatus WT 1 | [3] 0.989 | [4] 0.982

NC[C@H]1O[C@H](O[C@H]2[C@H](O[C@@H]3O[C@H](CO)[C@@H](O)[C@H]3O)[C@@H](O)[C@H](N)C[C@@H]2N)[C@H](N)[C@@H](O)[C@@H]1O [Ribostamycin sulfate salt]
inactive: [1] 0.981 | Shigella flexneri 0.918 | Vibrio cholerae 0.974 | [2] 0.995 | P. vulgatus RND KO 0.988 | P. vulgatus WT 0.986 | [3] 0.98 | [4] 0.99

Nc1ccc(S(=O)(=O)Nc2ccccn2)cc1 [Sulfapyridine]
inactive: [1] 0.986 | Shigella flexneri 0.95 | Vibrio cholerae 0.984 | [2] 0.994 | P. vulgatus RND KO 1.01 | P. vulgatus WT 1 | [3] 0.998 | [4] 1
